Screening results from PubChem.
Rows were chosen to be rich in hits. Some 0.4% of all compounds tested hit in one or more screens of this group.
Rac1 mut GTP: human Rac1 activated mutant GTP binding change | P63000 | GST-Rac1 activated beads, fluorescent GTP binding, flow cytometry; actives lie on both sides; 100% means binding = to untreated wells | 190,000 compounds, 0.11% hits | percent activity (GTP binding), % at 10 µM | AID 764;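 active means GTP binding at least 20 percentage points away from the 100% baseline, in either direction, so actives lie on both sides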
Cdc42 wt GTP: modulators (inhibitors or activators) of GTP binding to human Cdc42 wildtype | P60953 | GST-Cdc42 beads, Bodipy-GTP binding, flow cytometry; actives lie on both sides | percent activity (GTP binding), % at 10 µM | 190,000 compounds, 0.2% hits;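 active means percent activity GTP binding at least 20 points away from the 100% baseline, either down as inhibitor or up as activator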;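 further: median bead fluorescence of bound Bodipy-FL-GTP at 100 nM; 0% = excess unlabeled GTP control and 100% = no compound control; below 100% means less GTP binding so inhibitor and above means activator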
Target sequence (P60953 whole entry, looked up): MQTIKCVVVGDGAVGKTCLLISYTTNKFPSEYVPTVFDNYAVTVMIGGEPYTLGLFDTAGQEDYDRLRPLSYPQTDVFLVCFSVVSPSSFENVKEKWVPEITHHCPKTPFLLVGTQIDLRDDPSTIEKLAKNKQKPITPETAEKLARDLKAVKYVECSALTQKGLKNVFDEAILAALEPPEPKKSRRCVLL
Rac1 wt GTP bind: human Rac1 wildtype GTP binding, inhibitors and activators; GST-Rac1 beads, fluorescent GTP binding, flow cytometry; actives lie on both sides; 0 = cold GTP competed, 100 = untreated; 190,000 compounds, 0.27% hits; P63000; GTP binding activity (% of control), % at 10 µM;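 active means GTP binding activity at least 20 points away from the 100% control level, either lower or higher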
Rab2 wt GTP: changes GTP binding to wildtype dog Rab2A, up or down | 190,000 compounds, 0.19% hits | GTP binding activity, % at 10 µM | P61105 | AID 760 | GST-Rab2 wt beads, Bodipy-GTP binding, flow cytometry;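 active means GTP binding activity at least 20 points away from 100%, either lowered or raised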;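 further: 0% = beads with excess unlabeled GTP and 100% = no-compound control corrected for plate trend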
Rab7 wt modul: dog Rab7 wildtype GTP binding, inhibitors and activators. GST-Rab7 beads, fluorescent GTP binding, flow cytometry; actives lie on both sides; untreated = 100%, excess cold GTP = 0%. GTP binding activity (percent of control), % at 10 µM. 190,000 compounds, 0.055% hits;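 active means fluorescent GTP binding to Rab7 beads changed by at least 20 points from the 100% baseline, either direction, mostly lower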;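 further: median green fluorescence of bound Bodipy-FL-GTP per Rab7 bead population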
HRas wt GTP bind: changes GTP binding to wildtype human HRas | GST-Ras wt beads, Bodipy-FL-GTP binding, flow cytometry; actives lie on both sides | GTP binding activity, % at 10 µM | 190,000 compounds, 0.14% hits | AID 759;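 active means GTP binding activity at least 20% away from the 100% baseline, either lowered as inhibitor or raised as activator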;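 further: 0% = unlabeled GTP competition control and 100% = no-compound control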
Target sequence (P01112 whole entry, looked up): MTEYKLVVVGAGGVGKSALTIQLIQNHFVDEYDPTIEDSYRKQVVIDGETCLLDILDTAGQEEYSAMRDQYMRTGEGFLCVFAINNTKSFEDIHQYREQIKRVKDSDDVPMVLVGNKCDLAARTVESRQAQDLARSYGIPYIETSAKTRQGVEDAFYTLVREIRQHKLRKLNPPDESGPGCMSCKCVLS
Numbers without * were called inactive; [ ] = remark or other dose.

SMILES	Rac1 mut GTP	Cdc42 wt GTP	Rac1 wt GTP bind	Rab2 wt GTP	Rab7 wt modul	HRas wt GTP bind
Cn1nnc(NC(=S)NC(=O)c2ccc(-c3ccc(Br)cc3)o2)n1	87	81	76*	86	96	87
O=C(COC(=O)c1ccc2c(c1)C(=O)N(c1cccc3ncccc13)C2=O)c1ccc(Cl)cc1	86	89	82	83	90	90
CCOC(=O)c1ccccc1NC(=O)Cn1c(-c2nonc2N)nc2ccccc21	98	99	103	100	104	100
O=S(=O)(Nc1ncn[nH]1)c1ccc2ccccc2c1	113	121*[activator]	126*[activator]	110	112	113
COc1cccc2c(SCC(=O)N/N=C/c3ccc(O)c(O)c3)cc(C)nc12	84	71*	65*	75*	89	79*
NC(=O)NOCc1ncc(C(F)(F)F)cc1Cl	104	117	120*[activator]	113	105	111
CCCCN(C)C(=S)Nc1ccc(Oc2ccccc2)cc1	100	97	104	103	103	100
Cc1nonc1CN(C)C(=O)CC1C(=O)NCCN1Cc1cccc(C(F)(F)F)c1 (centres undefined)	95	95	95	97	96	95
CCCCCC(=O)Nc1ccc(S(=O)(=O)Nc2nccc(C)n2)cc1	91	95	101	95	97	97
Cc1ccccc1NC(=O)c1cc2c(C)nc3ccccc3c2o1	90	88	84	88	92	90
CCOC(=O)N1CCN(C(=O)CCc2ccc(S(=O)(=O)NCCc3ccccc3)cc2)CC1	32*	33*	29*	32*	20*	37*
Cc1cc(C)n(C(=O)CNC(=O)C2COc3ccccc3O2)n1 (centres undefined)	97	102	104	100	96	99
Cc1ccc(/C=N/NC(=O)C2CCN(Cc3ccc(F)cc3Cl)CC2)o1	101	104	102	100	78*	99
O=[N+]([O-])c1cccc(S(=O)(=O)c2ccc(NCCO)c([N+](=O)[O-])c2)c1	99	97	100	96	96	97
O=C(COc1ccccc1-c1ccccc1)N/N=C/c1ccncc1	55*	60*	55*	61*	58*	59*
Cc1nc2ccccn2c1-c1csc(Nc2cccc(O)c2)n1	87	82	75*	82	88	83
CC(C)(C)CC(=O)NC(=S)NCc1ccco1	100	103	125*[activator]	103	108	103
CCn1c(NCc2cccs2)nc2ccccc21	99	105	106	99	97	100
O=C(O)c1ccc(NC(=S)NC2CCCCC2)cc1	101	100	100	100	102	101
CC(=O)NS(=O)(=O)c1ccc(NC(=O)CSc2ccc(C)cc2)cc1	93	92	91	93	96	94
CCC(C)(C)NC(=O)Cc1ccc(Cl)cc1	96	99	99	102	103	98
Cc1nn(CCc2nn[nH]n2)c2nc(-c3ccc(C4CCCCC4)cc3)cc(C(F)(F)F)c12	78*	77*	79*	81	84	82
CCC(=O)Nc1nc(-c2ccc3c(c2)OCCO3)cs1	100	103	103	101	102	100
CC(C)C(NC(=O)c1ccccc1)C(=O)NCCc1ccccc1 (centres undefined)	95	94	99	97	96	95
CCCn1c(N/N=C(C)\C=C\c2ccccc2)nc2c1c(=O)[nH]c(=O)n2C	100	102	101	99	97	99
SMILES	Rac1 mut GTP	Cdc42 wt GTP	Rac1 wt GTP bind	Rab2 wt GTP	Rab7 wt modul	HRas wt GTP bind
COc1cc(/C=N/Nc2nc(C)nc3c2cnn3-c2ccccc2)ccc1O	85	77*	70*	79*	95	83
Cc1ccccc1-n1c(SCc2c(C)noc2C)nnc1-c1ccncc1	96	97	98	95	98	99
O=S(=O)(CC(CN1CCOCC1)N1CCOCC1)c1ccccc1 (centres undefined)	53*	60*	56*	55*	23*	58*
Cc1ccc(/C=C2\SC(=S)N(C(Cc3ccccc3)C(=O)O)C2=O)cc1 (centres undefined)	80	82	83	79*	92	85
COc1cccc(CNc2ccccc2O)c1OCc1ccccc1F	93	94	97	96	97	95
COc1cccc(Nc2ccccc2C(=O)O)c1	126*[activator]	130*[activator]	138*[activator]	125*[activator]	127*[activator]	120*[activator]
Cc1cc(C)c2c(n1)sc1c(O)cc(=O)[nH]c12	102	104	107	103	100	100
COc1ccc(C)cc1NC(=O)c1cc2c(CO)cnc(C)c2oc1=N	95	95	100	98	100	98
COc1ccc(/C=N/n2c(N)c(S(=O)(=O)c3cccs3)c3nc4ccccc4nc32)cc1OC	74*	61*	57*	49*	75*	56*
Clc1ccc(Cn2ncc3c(N4CCOCC4)ncnc32)cc1	98	95	102	59*	99	97
CN1C(=O)/C(=C2\SC(=S)N(CC3CCCO3)C2=O)c2ccccc21 (centres undefined)	101	104	104	102	102	102
O=C(O)c1ccccc1Sc1ncnc2sc3c(c12)CCC3	123*[activator]	129*[activator]	123*[activator]	124*[activator]	107	121*[activator]
COc1ccc(CCNC(=O)C(=O)Nc2nccs2)cc1OC	97	99	98	99	97	99
c1ccc(Cn2c(NCc3ccncc3)nc3ccccc32)cc1	97	97	100	95	97	100
COc1cc2[nH]c(=S)nc(NCCc3ccc(S(N)(=O)=O)cc3)c2cc1OC	61*	32*	40*	37*	81	35*
Cc1cccn2c(CN(C)CC3Cc4ccccc4O3)c(C(=O)N3CCCCC3)nc12 (centres undefined)	97	96	99	97	99	98
O=C(COC(=O)c1cc2ccccc2o1)c1ccccc1	101	98	102	98	98	99
CCOC(=O)Oc1ccc2oc(C)c(C(=O)OCCOC)c2c1	97	98	100	99	99	99
O=C(Nc1cccc(S(=O)(=O)N2CCCC2)c1)c1ccc2c(c1)OCO2	94	99	90	90	92	92
Cc1c(Cl)c([N+](=O)[O-])nn1Cc1ccc(C(=O)N/N=C\c2ccccn2)o1	88	84	75*	80	89	82
COc1ccc(OCC(=O)Nc2nonc2NC(=O)COc2ccc(OC)cc2)cc1	88	84	79*	82	95	85
